Most compounds without a hit are left out; they make up all but 0.49% or so of the library.
Tb PFK block: qHTS Assay to Find Inhibitors of T. brucei phosphofructokinase; ATP-dependent 6-phosphofructokinase (Trypanosoma brucei brucei), O15648; T. brucei PFK, ADP-Glo luminescence; Potency, µM (doses to about 57.5 µM), without a hit: at the top dose activity, negative = inhibition, hits mostly inhibitors; hit rate 0.17% among 330,000;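 also: potency is read from the fitted curve at half-maximal effect; 0% = uninhibited 1x PFK enzyme wells and -100% = no-enzyme wells; nearly all actives have a fitted effect of over 60% in size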
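Luminescent ADP detection (ADP-Glo, two-step: ATP depletion then ADP-to-ATP conversion for luciferase) reported PFK activity after 45 min room-temperature reaction of 1.25 nM enzyme with 0.5 mM F6P and 0.1 mM ATP at pH 8.0.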
BCR signal inh: qHTS Assay to Find Inhibitors of Chronic Active B-Cell Receptor Signaling; ABC-DLBCL IkBa-CBG/CBR reporter, luminescence ratio, 4 h; hit rate 0.05% among 340,000; Potency, µM (highest dose often 46.1 µM), without a hit: at the highest dose activity change, negative = inhibition, most hits filed as inhibitors; active = well fitted inhibition curve with a large enough effect in the signal ratio, with a control signal flat, not every such curve was filed as active; inconclusive = small, poorly fitted or top-dose-only effect, or effect the other way, or a change in a side signal; the % refers to the signal ratio;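 also: potency is read from the fitted curve at half-maximal effect; plate controls were basal doxycycline-induced cells for no effect and cells given 10 µM MG132 for full effect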
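Doxycycline induced both beetle luciferases in TMD8 lymphoma cells; IKK-driven degradation limits the IkappaBalpha-fused green signal, while red luminescence normalises for cell number and nonspecific effects. Compounds tested up to 46 uM, 4 hrs.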
TCR activator: Activators of T cell receptors: qHTS campaign; primary human leukocytes, anti-CD3, IL-2 HTRF, 48 h; Potency, µM (titrated, usually from 9.22 µM), for the others: top-dose activation of IL-2 secretion, most hits filed as activators; 330,000 tested, under 10 active; also: % of control where 0% means no effect
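Primary human leukocytes were stimulated with a-CD3 beads plus compounds for 48 hr without co-stimulation; secreted IL-2 was quantified by HTRF using a-IL-2-K (europium cryptate) and a-IL-2-d2, excited at 320nm with acceptor emission read at 665nm.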
ASM inhibitor: Inhibitors of Secretory Acid Sphingomyelinase (S-ASM): qHTS; Sphingomyelin phosphodiesterase (Homo sapiens), P17405; placental ASM, HMU-PC fluorogenic substrate, 60 min; Potency, µM (highest dose often 57.5 µM), without a hit: at the top dose activity change, negative = inhibition, most hits filed as inhibitors; hit rate 0.006% among 340,000; also: potency is read from the fitted curve at half-maximal effect
Target sequence (P17405 47-631 limits assumed): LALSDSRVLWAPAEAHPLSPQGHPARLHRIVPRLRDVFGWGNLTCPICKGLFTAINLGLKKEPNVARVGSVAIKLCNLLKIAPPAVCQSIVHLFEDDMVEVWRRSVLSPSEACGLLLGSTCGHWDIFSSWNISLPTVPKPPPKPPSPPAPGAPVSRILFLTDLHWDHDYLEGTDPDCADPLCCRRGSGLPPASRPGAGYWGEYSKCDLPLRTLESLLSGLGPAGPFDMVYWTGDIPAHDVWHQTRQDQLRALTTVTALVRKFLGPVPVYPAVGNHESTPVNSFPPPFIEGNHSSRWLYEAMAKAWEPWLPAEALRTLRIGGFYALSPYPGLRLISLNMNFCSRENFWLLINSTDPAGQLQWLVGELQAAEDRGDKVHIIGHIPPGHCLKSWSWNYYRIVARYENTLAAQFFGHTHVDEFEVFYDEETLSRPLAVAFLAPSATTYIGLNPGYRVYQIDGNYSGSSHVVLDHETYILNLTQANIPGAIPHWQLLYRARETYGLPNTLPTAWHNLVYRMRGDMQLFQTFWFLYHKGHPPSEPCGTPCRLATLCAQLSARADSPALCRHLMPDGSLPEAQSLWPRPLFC
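Human placenta-derived ASM enzyme was preincubated with compound for 10 minutes at room temperature, then given fluorogenic substrate HMU-PC0 (9 uM final) for 60 minutes at 37 °C; a pH 10 stop preceded fluorescence reading at Ex 386/Em 447 nm.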
CCT modulator: High-Throughput Screening for Modulators of Cytosolic Chaperonin Activity; purified chaperonin ATPase assay, HTRF ADP detection, 30 min; activity change, % (concentration not given with the values), hits read low; hit rate 0.3% among 360,000; AID 651819, 2012; in the data active = activity change below about -30%; also: % is scaled to controls: 0 for no effect and ±100 for the full control effect
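First, chaperonin was dispensed at 40 nM or 20 nM final depending on batch activity. Next, compounds were pinned at 76 uM and ATP added at 10 uM. After 30 min at 37 °C, ADP detection reagents ran 30 min at ambient temperature.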
Numbers without * were called inactive; i = inactive; ? = inconclusive; / = no result shown; [ ] = another dose, or the depositor's remark. Unless noted, calls follow the shape of the dose curve; as a rule, active = well fitted curve in the direction sought with a large enough effect; inconclusive = small, poorly fitted or top-dose-only effect, or another doubt; inactive = no such curve, though single readings can be large; an effect the other way counts as inactive or inconclusive.

SMILES	Tb PFK block	BCR signal inh	TCR activator	ASM inhibitor	CCT modulator
Cc1cccc(CNc2ncnc3ccc(-c4ccc5c(ccn5C)c4)cc23)c1	1%	?	/	/	/
CCn1c(C)nc2cc(S(N)(=O)=O)ccc21	-5%	9%	-3%	1%	1
Cc1cc(Cl)ccc1OCCCC(=O)NO	13µM*	?	-1%	-16%	0
COc1ccc(C(=O)N(c2ccc(C)cc2)S(=O)(=O)c2ccc(C)cc2)cc1	/	-27%	/	/	/
O=[S@]1Oc2ccccc2-c2ccccc21	/	/	-1%	2%	-71*
CC(=O)N1CCC(N(CCN2CCOCC2)C(=S)Nc2c(C)cccc2C)CC1	-1%	0%	0%	1%	-35*
COc1ccc(OC)c(Nc2c3ccccc3nc3ccccc23)c1	-14%	?	2%	44%	2
COc1ccc(C(=O)N2CCC(c3ccncc3)CC2)cc1OC	/	-10%	/	/	/
COc1ccc(NC(=O)CSC2=Nc3ccccc3C3=NC(CC(=O)NCCc4ccccc4)C(=O)N23)cc1 (stereo unspecified)	/	16%	/	/	/
Cc1ccc(S(=O)(=O)N2CCCC(C(=O)O)C2)s1 (stereo unspecified)	2%	1%	-3%	7%	-94*
NC(=O)Nc1cc(Cl)ccc1Cl	0%	-2%	-2%	-2%	-85*
COC(=O)[C@@]1(Cc2ccccc2)[C@H]2C(=O)N(C)C(=O)[C@H]2[C@H]2CN=C(SCc3ccc(C)cc3)N21	-2%	?	-10%[46.1 µM]	-3%	-60*
Cc1ccccc1CS(=O)(=O)CCC(=O)NCCCN1CCN(c2ccccc2F)CC1	-1%	-7%	1%	0%	-1
Cc1cccc(NC(=S)N(Cc2ccco2)C(C)c2cccs2)c1 (stereo unspecified)	2%	0%	4%	1%	-2
CC(=O)C1=C(c2ccc(Cl)cc2)N(C(C)=O)n2c(nnc2C2CCCCC2)S1	/	12%	/	/	/
COc1cc(Nc2c3c(nc4ccccc24)CCC3)cc(OC)c1OC	0%	20µM*	-6%	0%	0
Cc1ccc(C(c2cc(Cl)c3cccnc3c2O)N2CCN(C)CC2)cc1 (stereo unspecified)	-13%	-3%	-4%	0%	-1
Cc1ccc(-n2ncc3c(NCCC4=CCCCC4)ncnc32)cc1C	/	5%	/	/	/
CCOC(=O)c1sc(NC(=S)NC(=O)c2ccc(OC)cc2)nc1C	-1%	?	/	-3%	-52*
Cc1ccc(/C(O)=C2\C(=O)C(=O)N(CCCN3CCOCC3)C2c2ccccc2F)cc1 (stereo unspecified)	/	/	/	/	-40*
CN1C=CC=C/C1=C1/SC(=S)N(Cc2ccccc2)C1=O	-16%	1%	2%[46.1 µM]	-4%	-62*
Cc1ccc(C)c(NC(=O)CSc2nc(=O)n(Cc3ccncc3)c3c2CCC3)c1	/	3%	/	/	/
CCOC(=O)c1cc(-c2ccc(N3CCOCC3)cc2)nn1-c1ccc(F)cc1F	10%	-15%	2%	28µM*	-1
O=C(CCOc1ccccc1)N(Cc1cccnc1)c1nc2ccc(F)cc2s1	/	19%	/	/	/
CC(CC(=O)Nc1cccc(F)c1)S(=O)(=O)c1ccc2c(c1)NC(=O)CO2 (stereo unspecified)	-2%	-2%	-3%	3%	-1
SMILES	Tb PFK block	BCR signal inh	TCR activator	ASM inhibitor	CCT modulator
N#Cc1c(NC(=O)CSc2ncn[nH]2)sc2c1CCCC2	7%	23µM*	4%	3%	-1
CCCc1cc(=O)n2[nH]c(C)c(-c3ccccc3)c2n1	-3%	3%	6%	3%	-57*
CCOc1ccc(CNC(=O)CN2N=C(c3ccccc3)CCC2=O)cc1OC	/	-11%	/	/	/
Cc1ccc(CNc2cnn(C34CC5CC(CC(C5)C3)C4)c(=O)c2Cl)cc1	0%	5%	-3%[46.1 µM]	0%	-1
CCOc1ncccc1C(=O)Nc1nnc(C2CC2)s1	-7%	?	-1%	3%	-30*
CC(=O)Nc1ccc(S(=O)(=O)NCCc2cn3nc(C)c(C)nc3n2)cc1	6%	-21%	0%	5%	-79*
Cc1c(Cl)cnc(NC(=O)COC(=O)c2nn(C)c(=O)c3ccccc23)c1Cl	0%	5%	-5%[46.1 µM]	-6%	0
Cc1ccc([C@H]2C[C@@H](n3cc(C4CC4)nn3)[C@H](O)CN2CC2CCCCC2)cc1	/	/	/	/	-74*
CC(NC(=O)COC(=O)CNC(=O)c1ccccc1Cl)C1CC2CCC1C2 (stereo unspecified)	-2%	?	-8%	5%	-40*
COc1ccc(/C=N/NC(=S)N[C@H]2CC3CCC2C3)cc1 (stereo partly specified)	-1%	?	2%	-3%	-67*
O=C(COC(=O)c1cc(-c2cccc3ccccc23)nc2ccccc12)NC1CCS(=O)(=O)C1 (stereo unspecified)	-2%	-1%	1%[46.1 µM]	7%	-112*
COc1cccc(OCc2cc(C(=O)N3CCC(c4ccncc4)CC3)no2)c1	0%	-1%	1%	-2%	-1
COc1ccc(CCN2C(=O)CN(C3CCCCCC3)C(=O)C2c2ccc(C)cc2)cc1OC (stereo unspecified)	/	6%	/	/	/
COC(=O)c1ccccc1NC(=O)/C=C/c1cc(OC)c(OC)c(OC)c1	1%	16µM*	-4%	30%	-4
Nc1nonc1C(=O)N/N=C/c1cc2c(cc1Br)OCO2	1%	7%	-12%	4%	-31*
Nc1ccc2c(c1)C(=O)c1ccc(N)cc1-2	/	/	15%	-5%	-62*
CC1CCCCN1CCCNC(=O)c1nn(C)c2c1CS(=O)(=O)c1ccccc1-2 (stereo unspecified)	0%	-7%	3%	0%	-3
CCN(c1ccccc1)S(=O)(=O)c1ccc2[nH]cc(C(=O)NCc3ccc(C)cc3)c(=O)c2c1	/	4%	/	/	/
COc1ccc(N(CC(=O)NC2CCCCCC2)S(=O)(=O)c2c(C)nn(C)c2C)cc1	-5%	0%	2%	2%	-2
Cc1cc(C(=O)OCC(=O)NC2CCS(=O)(=O)C2)c2ccccc2n1 (stereo unspecified)	-1%	0%	-4%	-2%	2
COc1ccc(OC)c(Nc2c3c(nc4ccccc24)CCC3)c1	-17%	16µM*	-8%	3%	-5
CCOc1ccc(CCNC(=O)CS(=O)Cc2nc(-c3ccccc3Cl)oc2C)cc1OCC (stereo unspecified)	0%	0%	4%	2%	0
O=C(Nc1nnc(SCC(=O)N2CCCCC2)s1)C1CCCCC1	2%	?	2%[46.1 µM]	0%	-60*
CN(C)S(=O)(=O)c1cccc(NC(=O)c2cc(-c3cccs3)nc3ccccc23)c1	-1%	6%	3%[46.1 µM]	59%	-32*

Compound activity (PubChem)
